# BoNT-F LC inh – BoNT F light chain protease inhibition. Multiplex microsphere protease cleavage assay, flow cytometry. inhibition, % at 10 µM. AID 588497. 360,000 tested, 0.22% active; in the data active = inhibition above about 35%, passing the limit was not always enough; inconclusive = no clear call, values can overlap the other calls; also: plate controls were buffer without enzyme for full effect and enzyme alone for no effect
# Vc quorum ag – quorum light induction in luxS cqsA deficient V. cholerae | 350,000 tested, 0.16% active | V. cholerae BH1578 lux reporter, luminescence, 6 h | AID 588436 | activation, % at 18.7 µM; in the data active = activation mostly above about 9.7%, no sharp cut-off; inconclusive = no clear call, values can overlap the other calls; inactive = mostly below about 3.7%
# Bead autofluor – counter-screen for toxin protease inhibitors: compound fluorescence; compound autofluorescence counterscreen, microsphere flow cytometry; active compounds read high; fluorescence intensity (concentration not given with the values); 360,000 tested, 3.1% active; AID 624483; in the data active = fluorescence intensity above about 16000; inconclusive = no clear call, values can overlap the other calls
# Anthrax LF prot – anthrax lethal factor protease inhibition; multiplex microsphere protease cleavage assay, LF; inhibition, % at 10 µM; 360,000 tested, 0.12% active; AID 588501; also: plate controls were buffer without enzyme for full effect and enzyme alone for no effect
# Target sequence (P15917 whole entry, looked up): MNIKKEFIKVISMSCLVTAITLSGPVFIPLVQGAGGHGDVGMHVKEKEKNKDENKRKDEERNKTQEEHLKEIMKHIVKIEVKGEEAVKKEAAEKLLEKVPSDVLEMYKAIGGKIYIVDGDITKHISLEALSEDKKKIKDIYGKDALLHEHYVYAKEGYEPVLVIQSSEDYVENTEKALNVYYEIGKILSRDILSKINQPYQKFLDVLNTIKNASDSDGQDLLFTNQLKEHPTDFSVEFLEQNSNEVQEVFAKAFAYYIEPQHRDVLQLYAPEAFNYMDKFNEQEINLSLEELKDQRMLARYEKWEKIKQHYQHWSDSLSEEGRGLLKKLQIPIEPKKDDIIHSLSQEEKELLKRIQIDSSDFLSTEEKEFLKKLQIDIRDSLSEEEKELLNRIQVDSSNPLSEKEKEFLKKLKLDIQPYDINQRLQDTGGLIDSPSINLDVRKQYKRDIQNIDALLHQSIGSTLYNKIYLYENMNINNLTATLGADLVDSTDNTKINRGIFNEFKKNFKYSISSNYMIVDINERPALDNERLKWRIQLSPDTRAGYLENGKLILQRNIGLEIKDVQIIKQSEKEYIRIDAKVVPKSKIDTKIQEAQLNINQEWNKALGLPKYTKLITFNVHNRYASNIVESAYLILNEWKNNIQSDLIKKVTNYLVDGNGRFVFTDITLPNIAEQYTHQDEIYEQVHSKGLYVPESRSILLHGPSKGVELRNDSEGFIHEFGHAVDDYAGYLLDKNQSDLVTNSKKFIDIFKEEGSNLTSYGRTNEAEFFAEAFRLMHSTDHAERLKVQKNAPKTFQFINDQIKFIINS
# BoNT-A LC inh2 – blocks Botulinum neurotoxin A light chain protease | inhibition, % at 10 µM | 360,000 tested, 0.17% active | multiplex microsphere protease substrate cleavage, flow cytometry; also: plate controls were buffer without enzyme for full effect and enzyme alone for no effect
# The depositor's hits bear a star; i = inactive; ? = inconclusive; / = no result shown; + = active, no number. Hits are enriched below; roughly 3.5% of the tested compounds scored in any of these assays. Rule as the data show it, unless noted: active = inhibition above about 30%; inconclusive = no clear call, values can overlap the other calls; inactive = below that.
SMILES,BoNT-F LC inh,Vc quorum ag,Bead autofluor,Anthrax LF prot,BoNT-A LC inh2
COc1ccc(-c2nc3ccc(Br)cn3c2Cc2cccc(Cl)c2)cc1OC,-6.6,/,6815,13.1,8.9
Cc1nc(-c2cccnc2)sc1C(N)=O,-9.0,-1.4,16867*,-3.4,-2.2
Cc1ccn(C(=O)c2ccc(NC(=O)CC(C)C)cc2)n1,-1.8,i,2026,-1.6,0.0
CCOc1ccc(NC(=O)CSc2ccc(-c3cccnc3)nn2)cc1,-9.3,i,6354,2.2,-0.8
C[C@@H]1C(=O)O[C@H]2[C@H](O)[C@@]34[C@H]5C[C@@H](C(C)(C)C)[C@]36[C@@H](OC(=O)[C@@H]6O)O[C@@]4(C(=O)O5)[C@@]12O,5.4,i,3622,-4.8,0.6
O=C1CCN(Cc2ccccc2)C=C1c1ccc(Br)cc1,2.1,i,3912,-1.0,0.9
CCC(Sc1nc2cc3c(cc2c(=O)n1Cc1ccco1)OCO3)C(=O)Nc1cccc(OC)c1 (stereo unspecified),1.9,-2.4,21154*,-6.0,1.4
COCCSc1ccccc1C(=O)NCc1ccc(S(N)(=O)=O)cc1,1.9,-2.4,23008*,0.2,?
COc1ccc(CCNC(=O)C2CCN(Cc3nc(-c4cccc(Cl)c4)oc3C)CC2)cc1OC,-3.8,-0.2,6376,-3.3,-1.1
CCCCCNC(=O)CN(c1ccc2c(c1)OCO2)S(C)(=O)=O,-1.0,-0.2,20699*,-2.2,-0.1
CCCCOC(=O)CNc1n[nH]c(=S)[nH]c1=O,6.2,3.2,21415*,0.0,?
O=C(c1cc(Cl)cc(Cl)c1)N1CCC2CC1c1cc(N3CCCCC3)ccc12 (stereo unspecified),26.5,i,24126*,-0.3,-9.3
C#CCOC(=O)c1ccccc1C(=O)OCC#C,-6.4,-0.7,2823,-3.1,-0.3
CN1CCC(OC(=O)c2ccco2)CC1,-1.1,-1.2,4480,-2.4,-0.7
Cc1ccc(C(=O)CN(C(=O)c2ccc(Cl)c(Cl)c2)N2C(=O)C3CCCCC3C2=O)cc1C (stereo unspecified),-3.4,i,20975*,-0.2,?
CCOC(=O)N1CCC(NC(=O)c2sc(-n3cccc3)nc2C)CC1,-4.2,-8.3,2871,1.8,-0.4
CCN(CC(=O)NCc1ccccc1Cl)CC(=O)Nc1c(F)cccc1F,-11.0,4.8,4965,-6.8,-1.5
O=[N+]([O-])c1cc(S(=O)(=O)Nc2cccc(C(F)(F)F)c2)ccc1-n1nnc2ccccc21,-4.7,-0.2,2550,-0.5,-0.8
O=C(CCCCCN1C(=O)c2ccccc2C1=O)Nc1ccc(S(=O)(=O)N2CCCCC2)cc1,1.7,i,21502*,-1.4,?
O=C(Cc1c(F)cccc1Cl)NNC(=O)c1ccc(Br)s1,-0.1,-0.5,4066,-4.6,-0.2
Cc1cc(OCC(=O)OCC(=O)N2CCc3ccccc3C2)ccc1Cl,-5.9,i,?,-2.3,-9.8
Cc1ccc(NC(=O)CCC(=O)OCC(F)(F)C(F)F)cc1,1.5,6.0,21194*,-2.4,?
CN1CCN(S(=O)(=O)c2cccc(C(=O)Nc3nc(-c4ccccc4)cs3)c2)CC1,-1.6,1.0,23294*,-10.0,-0.7
CN(c1ccccc1)S(=O)(=O)c1nnc(NC(=O)c2ccco2)s1,4.8,i,5248,-0.1,0.9
CC1Cc2ccccc2N1CC(=O)Nc1ccc2c(c1)OCO2 (stereo unspecified),2.3,0.8,20865*,8.3,11.3
SMILES,BoNT-F LC inh,Vc quorum ag,Bead autofluor,Anthrax LF prot,BoNT-A LC inh2
COc1ccc2nc(C)cc(N3CCN(S(=O)(=O)c4ccccc4F)CC3)c2c1,3.0,-2.1,6586,-6.5,1.4
COc1ccc(C2(C#N)CCC(=O)N2c2ccccc2)cc1 (stereo unspecified),-11.4,-0.6,4217,6.2,-4.3
O=C(Cc1cccc(F)c1)N1CCOCC1,6.0,-0.3,3896,-7.6,-0.5
CCC(C)NC(=O)c1ccccc1NC(=O)c1ccc(CSc2ccc(C)cc2)cc1 (stereo unspecified),-6.1,-1.8,17124*,-3.5,-2.9
COc1cc(-c2nnc(-c3cccnc3)o2)cc(OC)c1OC,-2.8,i,7290,0.1,-0.7
Cc1ccc(Cn2c(O)c(N=O)c3ccccc32)cc1,-2.5,20.1,2416,0.1,-0.1
COCCNC(=O)Cc1c(C)c2c(cc(C)c3c(C(C)(C)C)coc32)oc1=O,7.8,-0.6,2937,3.0,-0.6
CCn1c(SCC(=O)Nc2ccc(C)cc2)nnc1-c1ccccn1,2.4,i,4299,5.6,-1.2
CN(C)/C(CN1CCN(C=O)CC1)=C1\N=C(c2ccccc2)OC1=O,1.3,-0.2,23334*,2.3,1.3
CCC(Sc1nc2cc3c(cc2c(=O)n1Cc1ccco1)OCO3)C(=O)NCCOC (stereo unspecified),-10.7,-0.6,5792,-8.2,0.0
Cc1cc(=O)n2nc(N3CCCC(C(=O)N4CCc5ccccc54)C3)sc2n1 (stereo unspecified),-8.8,16.7*,2568,-8.0,0.1
COC(=O)Cc1cc(=O)[nH]c(/N=C(\N)Nc2ccccc2)n1,5.5,-0.5,21352*,-0.9,4.3
CCOC(=O)c1c(NC(NC(=O)C(C)C)C(Cl)(Cl)Cl)sc2c1CCC2 (stereo unspecified),47.0*,1.8,2881,-4.1,4.1
CCc1ccc(C=NC23CN4CN(CN(C4)C2)C3)s1,-6.6,-0.2,16887*,-1.1,?
COc1ccccc1CC(=O)Nc1cc(Cl)ccc1O,6.3,i,18515*,-8.0,?
COc1ccc2nc(NC(=O)Cn3cnc4ccccc4c3=O)sc2c1,-0.9,-0.4,4180,-4.3,-0.3
O=C(/C=C/c1c(Cl)cccc1Cl)Nc1ccncc1,0.2,3.0,20186*,-0.4,0.4
CCOC(=O)/C(=N/Nc1ccccc1)Sc1nnc(CCc2ccccc2)n1-c1ccccc1,-0.2,-0.4,2475,0.7,0.1
CSCCC(NC(=O)COc1ccccc1)C(=O)OCc1ccc([N+](=O)[O-])cc1 (stereo unspecified),?,i,?,-3.0,1.6
CC(=O)Nc1cc(-c2nn(C)c(=O)c3ccccc23)ccc1N1CCCCC1,3.2,-5.9,16582*,-2.2,-0.2
CC(C)COC(=O)CNc1n[nH]c(=S)[nH]c1=O,-6.9,+,10488,1.2,-0.6
COc1cc(CNC(C)C23CC4CC(CC(C4)C2)C3)ccc1OCC(=O)NC(C)(C)C (stereo unspecified),-15.6,i,3930,4.2,-8.7
COc1ccc(NS(=O)(=O)c2ccc(-n3nnc4ccccc43)c([N+](=O)[O-])c2)cc1,0.3,-2.6,21241*,-10.6,3.0
CC(C)(C)OC(=O)NCCc1nnc(SCc2ccccc2Cl)o1,0.0,-6.2,16944*,-0.1,-0.3
Cc1cc(OCC(=O)OCC(=O)Nc2ccc(Cl)cn2)ccc1Cl,-6.1,0.0,3830,-2.1,-0.5
Cn1c(NC(=O)c2ccco2)c(-c2ccccc2)c(=O)c2ccccc21,-3.6,-1.7,8467,-2.8,0.2
O=P(Cc1ccccn1)(c1ccccc1)c1ccccc1,-3.3,i,24061*,-3.2,-2.5
Cc1cc(C)n2nc(NCc3ccccc3)nc2n1,-2.8,-1.7,20633*,0.3,?
COc1ccc(NC(=O)C23CC4CC(C2)CC(n2cnc(Br)n2)(C4)C3)cc1Cl,-3.4,-0.9,16232*,-0.8,-0.1

# Screens: PubChem, several laboratories
